Results filed as inconclusive are left out. The source made the active and inactive calls. The call rests on the fitted dose curve; in most records, active means well fitted activation curve with a large enough effect; inconclusive means small, poorly fitted or top-dose-only effect; inactive means flat fitted curve, though single readings scatter.
Assay: Cellular Toxicity (caspase-3) Hek293 (AID 664);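 further: cells exposed to compound for 16 h at 37 °C before readout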
Settings: HEK293 caspase-3 activation, DMSO = 0%, 100 µM tamoxifen = 100%; at 92.2 µM (top of the series)
Outline: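 Activation of caspase-3/7 is measured as increased luminescence from cleaved peptide-aminoluciferin substrate in HEK293 cells treated 16 hours at 37 °C. AC50 values come from Hill-equation fits of concentration-response data.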
With `C(CCOCC1CO1)COCC1CO1` (configuration not stated) the caspase-3 activation was 0.467% (inactive). In the case of `CN(C)c1ccc(N)cc1`, the caspase-3 activation is reported as 2.4% (inactive). In the case of `O=[N+]([O-])/C=C/c1ccccc1`, the caspase-3 activation is reported as -2.17% (inactive).

Assay: Cellular Toxicity (caspase-3) N2a (AID 665);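 further: compound exposure lasted 16 h at 37 °C before readout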
Settings: N2a cells, luminescence, normalized: DMSO 0%, 10 µM staurosporine 100%; series mostly up to 92.2 µM
Outline: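 Plated mouse neuroblastoma N2a cells received titrated compounds for 16 h in complete medium. Caspase activity was then detected with a peptide-aminoluciferin luminescent reagent.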
For `O=C(O)C(Br)Br`, the outcome was “inactive”. With `Cc1ccc(OP(=O)(Oc2ccc(C)cc2)Oc2ccc(C)cc2)cc1` the outcome was “inactive”. With `Oc1c(Cl)c(Cl)cc(Cl)c1Cl` the outcome was “inactive”. For `Nc1ccc(Cc2ccc(N)c(Cl)c2)cc1Cl`, the outcome was “inactive”. In the case of `CN(C)c1ccc(N(C)C)cc1`, the outcome is reported as “inactive”. With `Brc1ccc(Oc2ccc(Br)cc2Br)c(Br)c1` the outcome was “inactive”. With `O=[N+]([O-])c1c(Cl)c(Cl)c(Cl)c(Cl)c1Cl` the outcome was “inactive”. In the case of `CN1CSC(=S)N(C)C1`, the outcome is reported as “inactive”. For `ClCC(Cl)Cl`, the outcome was “inactive”. With `C=CC(=O)OCCO` the outcome was “inactive”. For `CC(C)Br`, the outcome was “inactive”. For `O=[N+]([O-])c1ccc(O)c([N+](=O)[O-])c1`, the outcome was “inactive”. For `CC(C)[N+](=O)[O-]`, the outcome was “inactive”. With `CCCC[N+](=O)[O-]` the outcome was “inactive”. In the case of `Cc1cc(-c2cc(C)c(N)c(C)c2)cc(C)c1N`, the outcome is reported as “inactive”. For `Nc1cc(Cl)ccc1O`, the outcome was “inactive”. In the case of `CCN(N=O)C(N)=O`, the outcome is reported as “inactive”. With `N#CC(Cl)(Cl)Cl` the outcome was “inactive”. With `CCCCC(CC)COC(=O)c1ccc(C(=O)OCC(CC)CCCC)c(C(=O)OCC(CC)CCCC)c1` (configuration not stated) the outcome was “inactive”. In the case of `O=C(O)C(Br)CBr` (configuration not stated), the outcome is reported as “inactive”. With `Nc1c(Br)cc([N+](=O)[O-])cc1[N+](=O)[O-]` the outcome was “inactive”. With `O=[N+]([O-])c1ccccc1CCl` the outcome was “inactive”. For `Cc1cc(C)cc(OP(=O)(Oc2cc(C)cc(C)c2)Oc2cc(C)cc(C)c2)c1`, the outcome was “inactive”. For `N#CC(Br)Br`, the outcome was “inactive”. In the case of `O=C(O)C(Cl)Br` (configuration not stated), the outcome is reported as “inactive”. With `COP(=S)(OC)SCn1nnc2ccccc2c1=O` the outcome was “inactive”. With `Nc1ccc([N+](=O)[O-])cc1N` the outcome was “inactive”. For `O=C(O)c1cccc(Cl)c1`, the outcome was “inactive”. With `Cc1cc(N=Nc2ccccc2C)ccc1N` the outcome was “inactive”. In the case of `OCCCCO`, the outcome is reported as “inactive”. For `O=[N+]([O-])c1cc(Cl)c(Cl)c(Cl)c1`, the outcome was “inactive”. With `CC(C)(COCC1CO1)COCC1CO1` (configuration not stated) the outcome was “inactive”. In the case of `Cc1ccc2c(c1N)C(=O)c1ccccc1C2=O`, the outcome is reported as “inactive”. With `COc1ccccc1N` the outcome was “inactive”. For `CC(C)(C)OOC(=O)c1ccccc1`, the outcome was “inactive”. In the case of `c1ccc(N=NNc2ccccc2)cc1`, the outcome is reported as “inactive”. For `COC(C)(C)C`, the outcome was “inactive”. For `C(CCOCC1CO1)COCC1CO1` (configuration not stated), the outcome was “inactive”. With `CN(C)c1ccc(N)cc1` the outcome was “inactive”.
